High-throughput results: PubChem, National Center for Advancing Translational Sciences (NCATS)
Most compounds without a hit are left out; they make up all but 10% or so of the library.
IMPase inh = qHTS Assay for Identifying the Cell-Membrane Permeable IMPase Inhibitors | Inositol monophosphatase 1 (Rattus norvegicus), P97697 | CHO-M1 cells, IP1 accumulation, HTRF TR-FRET ratio | inhibition (IP1 accumulation), % at 46.1 µM | 120,000 tested, under 10 active | AID 901, 2007; active means well fitted curve in the direction sought with a large enough effect in the signal ratio, not every such curve was filed as active; inconclusive means small, poorly fitted or top-dose-only effect, or a change in a side signal; inactive means no such curve, though single readings can be large or run the other way; the % refers to the signal ratio;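 further: cells stimulated with carbachol in lithium chloride buffer; plate controls were DMSO basal wells for no effect and reference inhibitor wells for full effect; higher means more IMPase inhibition seen as more IP1 and lower FRET ratio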
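CHO-M1 cells (CHO stably expressing M1 receptor), compound up to 46 uM final, stimulated with carbachol (50 uM as added) in buffer with 50mM LiCl, pH 7.4, 30 min at 37C. Cytosolic IP1 read by TR-FRET; AC50 from Hill fits.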
HPGD block = qHTS Assay for Inhibitors of HPGD (15-Hydroxyprostaglandin Dehydrogenase); 15-hydroxyprostaglandin dehydrogenase [NAD(+)] (Homo sapiens), P15428; purified HPGD, NADH fluorescence kinetic, PGE2 substrate; Potency, µM, for the others: top-dose activity change, negative = inhibition, actives largely listed as inhibitors; 150,000 tested, 4.3% active; AID 894, 2007; further: potency means the concentration at half of the fitted maximal effect
Target sequence (P15428 whole entry, looked up): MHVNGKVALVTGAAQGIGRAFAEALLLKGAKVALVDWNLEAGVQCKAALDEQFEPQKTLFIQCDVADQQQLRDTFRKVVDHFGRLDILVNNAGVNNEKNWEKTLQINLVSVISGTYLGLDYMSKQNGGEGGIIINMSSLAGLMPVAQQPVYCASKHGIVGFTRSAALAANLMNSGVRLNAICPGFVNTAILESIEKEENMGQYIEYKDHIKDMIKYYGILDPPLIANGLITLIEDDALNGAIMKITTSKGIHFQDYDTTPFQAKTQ
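NADH formation kinetics: reaction with 30 uM PGE2 and 1 mM NAD+ (final), 20 nM enzyme, Tris-HCl pH 8 with Tween 20, after 15 min compound preincubation at room temperature. Fluorescence change, last versus first of five reads.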
Lamin A splicing = qHTS Assay for Modulators of Lamin A Splicing; 200,000 tested, 0.01% active; Potency, µM (highest dose often 46.1 µM), inactives show at the highest dose ratio change, negative = inhibition, most hits filed as inhibitors; HeLa LMNA splicing GFP/RFP minigene ratio, 48 h; active means well fitted inhibition curve with a large enough effect in the signal ratio, with a control signal flat, not every such curve was filed as active; inconclusive means small, poorly fitted or top-dose-only effect, or effect the other way, or a change in a side signal; the % refers to the signal ratio; further: potency means the concentration at half of the fitted maximal effect
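S3 HeLa stable clones carrying a lamin A-EGFP splicing minigene plus DsRed2 were seeded at 600 cells/well in Opti-MEM with 2% FBS, pin-dosed and incubated 48 h at 37°C. Acumen cytometry (488 nm) gave the GFP/RFP total-intensity ratio.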
PNC inhibitor = High Content Assay for Compounds that inhibit the Assembly of the Perinucleolar Compartment; PC3M PTB-GFP, PNC prevalence imaging, 16 h; hits give low values; activity change (PNC), negative = inhibition, % at 10 µM; 140,000 tested, 3.1% active;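 active means readout at or below -70, meaning at least 70% loss of cells showing the perinucleolar compartment, a nuclear body marking cancer cells; inconclusive means readout between -30 and a set limit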;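 further: plate controls were DMSO wells for no effect and camptothecin positive control wells for full effect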
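Compounds are pinned in duplicate onto adhered PC3M cells stably expressing GFP-tagged PTB and incubated 16 h at 37 C. Cells are then fixed, nuclei stained with Hoechst, and PNC-positive cells counted.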
KinaseGlo FLuc = Counterscreen for Luciferase (Kinase-Glo TM) Inhibition; Luciferin 4-monooxygenase (Photuris pensylvanica), Q27757; Potency, µM (top dose mostly 38.3 µM), inactives show at the top dose activity change, negative = inhibition, most hits filed as inhibitors; Kinase-Glo luciferase, ATP luminescence, 8 min; 200,000 tested, 0.28% active; active means well fitted inhibition curve with a large enough effect; inconclusive means small, poorly fitted or top-dose-only effect; further: potency means the concentration at half of the fitted maximal effect; nearly all actives have a fitted effect of over 60% in size
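Light output from Kinase-Glo luciferase with luciferin and 10 uM ATP in 50 mM imidazole pH 7.2, KCl, MgCl2, Tween 20, BSA; compound pin-delivered, 8-min ambient incubation, then luminescence read.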
ALDH1A1 inh = qHTS Assay for Inhibitors of Aldehyde Dehydrogenase 1 (ALDH1A1); Potency, µM (titrated, usually from 75.3 µM), for the others: at the highest dose activity, negative = inhibition, usual class: inhibitors; Purified ALDH1A1, NADH fluorescence, propionaldehyde substrate; Aldehyde dehydrogenase 1A1 (Homo sapiens), P00352; 220,000 tested, 7.3% active;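 further: potency means the concentration at half of the fitted maximal effect; plate controls were no enzyme wells and a reference inhibitor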
Target sequence (P00352 whole entry, looked up): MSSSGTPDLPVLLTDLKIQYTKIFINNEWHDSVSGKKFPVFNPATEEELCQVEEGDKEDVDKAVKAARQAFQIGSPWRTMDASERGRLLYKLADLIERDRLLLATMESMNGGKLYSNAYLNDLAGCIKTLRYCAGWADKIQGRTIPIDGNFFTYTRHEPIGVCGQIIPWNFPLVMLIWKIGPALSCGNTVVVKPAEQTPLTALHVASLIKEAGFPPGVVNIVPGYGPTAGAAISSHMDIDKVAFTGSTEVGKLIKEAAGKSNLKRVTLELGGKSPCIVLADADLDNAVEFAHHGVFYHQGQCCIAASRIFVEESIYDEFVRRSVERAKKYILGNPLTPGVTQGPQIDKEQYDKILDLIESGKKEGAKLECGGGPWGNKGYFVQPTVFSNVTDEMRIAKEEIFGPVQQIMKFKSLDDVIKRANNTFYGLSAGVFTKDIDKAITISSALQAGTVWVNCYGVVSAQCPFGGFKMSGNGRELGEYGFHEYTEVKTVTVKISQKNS
Active calls of the source: *; [ ] = another dose, or the depositor's remark. Unless noted, the call rests on the fitted dose curve; in most records, active means well fitted inhibition curve with a large enough effect (not every such curve was filed as active); inconclusive means small, poorly fitted or top-dose-only effect, or another doubt; inactive means no such curve, though single readings can be large or run the other way. Unless noted, on the % scale 0 is the no-effect control and ±100 the full control effect.

Results for O=S(=O)(c1ccc(Cl)cc1)c1nc(-c2cccs2)oc1N1CCCCC1 ?
IMPase inh: 4.3

How did CN(C)S(=O)(=O)c1cccc(-c2nn(-c3ccccc3)cc2/C=C2\SC(=S)NC2=O)c1 do in these assays?
IMPase inh: 13.0; HPGD block: 15.8µM*; Lamin A splicing: inconclusive; PNC inhibitor: 30.5; KinaseGlo FLuc: -2.4%; ALDH1A1 inh: 0.2%

What do the screens show for `Nc1nc(SCC(=O)c2ccc(Br)cc2)c2[nH]cnc2n1`?
HPGD block: 1.0%; KinaseGlo FLuc: -8.8%[7.66 µM]; ALDH1A1 inh: 8.1%[13.5 µM]

Results for CC(=O)COc1cc(C)cc2oc(=O)cc(-c3ccccc3)c12 ?
Lamin A splicing: 7.1%[46 µM]; KinaseGlo FLuc: -1.1%; ALDH1A1 inh: 2.24µM*

How did O=C(CSc1nnc(-c2ccccc2Br)o1)N1CCc2ccccc2C1 do in these assays?
IMPase inh: 3.4; HPGD block: 25.1µM*; Lamin A splicing: -8.5%; PNC inhibitor: -22.1; KinaseGlo FLuc: 1.3%; ALDH1A1 inh: inconclusive

What do the screens show for `CCOC(=O)c1noc2ncnc(N3CCN(c4cccc(Cl)c4)CC3)c12`?
Lamin A splicing: 3.7%[46 µM]

How did CCSc1nc2n(n1)C(c1ccc(CC)cc1)C(C(=O)Nc1ccccc1OC)=C(C)N2 (centres undefined) do in these assays?
Lamin A splicing: 12.2%[46 µM]

How did Cc1cccc(NC(=O)NCc2ccc3c(c2)cc(C)n3C)c1 do in these assays?
IMPase inh: inconclusive; HPGD block: -17.1%; Lamin A splicing: -4.0%; PNC inhibitor: -108.4*; KinaseGlo FLuc: -0.7%; ALDH1A1 inh: -8.6%

What do the screens show for `O=C(N/N=C/c1sc(=O)n(-c2ccccc2)c1Cl)c1ccncc1`?
HPGD block: -21.7%; Lamin A splicing: inconclusive; PNC inhibitor: 52.1; KinaseGlo FLuc: -3.9%; ALDH1A1 inh: 10µM*

How did Cc1ccc(NC(=O)CSc2nnc(CN3CCOCC3)n2C)cc1C do in these assays?
HPGD block: -17.8%; Lamin A splicing: 3.7%; PNC inhibitor: 31.2; KinaseGlo FLuc: 17.8%; ALDH1A1 inh: 31.6µM*

What do the screens show for `COc1ccccc1OCCC(=O)OCC(=O)Nc1cc(S(=O)(=O)N2CCOCC2)ccc1Cl`?
Lamin A splicing: -2.8%[46 µM]; KinaseGlo FLuc: -3.7%; ALDH1A1 inh: 6.31µM*

How did CCCCOc1cccc(C(=O)N(Cc2ccc(Br)o2)C2CCS(=O)(=O)C2)c1 (centres undefined) do in these assays?
Lamin A splicing: 16.9%[46 µM]

What do the screens show for `CCCC1(C(=O)O)NC(c2ccccc2O)C2C(=O)N(Cc3ccccc3)C(=O)C21` (centres undefined)?
IMPase inh: 7.5; HPGD block: -9.2%; Lamin A splicing: -0.6%; PNC inhibitor: -110.3*; KinaseGlo FLuc: -2.0%; ALDH1A1 inh: 1.9%

What do the screens show for `CCc1c(C)nc2ncnn2c1N1CCC(C(=O)N2CCN(c3ccccc3)CC2)CC1`?
IMPase inh: 0.4; HPGD block: -7.3%; Lamin A splicing: -1.2%; PNC inhibitor: -88.1*; KinaseGlo FLuc: -7.5%; ALDH1A1 inh: 3.4%

How did COC(=O)C1=C(C)N(CCc2ccccc2)C(=O)C1(NS(=O)(=O)c1ccc(NC(C)=O)cc1)C(F)(F)F (centres undefined) do in these assays?
IMPase inh: 4.3; HPGD block: -17.0%; Lamin A splicing: -4.2%; PNC inhibitor: 29.0; KinaseGlo FLuc: 0.1%; ALDH1A1 inh: 20µM*

Results for Cc1cccc(-n2c(-c3ccco3)n[nH]c2=S)c1 ?
HPGD block: -13.4%; Lamin A splicing: -7.9%; PNC inhibitor: inconclusive; KinaseGlo FLuc: -1.5%; ALDH1A1 inh: -6.5%

What do the screens show for `O=C=Nc1ccc(Cl)c(Cl)c1`?
HPGD block: -9.8%; ALDH1A1 inh: -9.0%

Results for O=C(NCC1CCCCC1)c1nnc(C(=O)NCC2CCCCC2)c2c1[nH]c1ccccc12 ?
HPGD block: -8.7%; KinaseGlo FLuc: 1.7%; ALDH1A1 inh: -10.9%

How did Cc1c(C(=O)N2CCCCCC2)nnn1-c1nonc1N do in these assays?
IMPase inh: 1.0; HPGD block: 31.6µM*; Lamin A splicing: -3.7%; PNC inhibitor: 59.8; KinaseGlo FLuc: -1.6%; ALDH1A1 inh: 11.2µM*

What do the screens show for `CN=C(NC)SC1CC(=O)N(c2ccccc2)C1=O` (centres undefined)?
IMPase inh: -1.4; HPGD block: 4.0%; Lamin A splicing: 4.4%; PNC inhibitor: -17.6; KinaseGlo FLuc: -0.6%; ALDH1A1 inh: 9.7%

How did O=C1CN(c2nnnn2-c2ccccc2)CCN1 do in these assays?
IMPase inh: 0.7; HPGD block: -11.2%; Lamin A splicing: -0.5%; PNC inhibitor: 0.3; KinaseGlo FLuc: -1.5%; ALDH1A1 inh: -0.2%

Results for Cc1[nH]c2ccccc2c1/C=N/n1cnnc1 ?
IMPase inh: -0.5; HPGD block: -13.2%; Lamin A splicing: 2.7%; PNC inhibitor: -28.4; KinaseGlo FLuc: -1.2%; ALDH1A1 inh: 10.1%

What do the screens show for `Cc1cc(O)c(/C=N/Nc2ccccc2Cl)c(=O)o1`?
IMPase inh: 19.5; HPGD block: -19.8%; Lamin A splicing: 13.2%; PNC inhibitor: 19.4; KinaseGlo FLuc: -2.2%; ALDH1A1 inh: 10µM*

How did COc1cc2nc(N(C)CCCNC(=O)[C@@H]3CCCO3)nc(N)c2cc1OC do in these assays?
IMPase inh: -5.8[20.6 µM]; HPGD block: inconclusive; Lamin A splicing: inconclusive; KinaseGlo FLuc: -1.7%[17.1 µM]; ALDH1A1 inh: inconclusive

What do the screens show for `O=C(CNC(=S)N(Cc1ccccc1)Cc1cccnc1)NC1CCCCC1`?
HPGD block: -4.2%; Lamin A splicing: -5.4%; PNC inhibitor: -20.4; KinaseGlo FLuc: -0.2%; ALDH1A1 inh: 12.6µM*

What do the screens show for `Cc1nnc(SCc2ccccc2F)n1NCc1cccs1`?
IMPase inh: 16.2; HPGD block: 31.6µM*; Lamin A splicing: -4.6%; PNC inhibitor: inconclusive; KinaseGlo FLuc: 2.6%; ALDH1A1 inh: -8.7%

Results for CC1(C)CC(=O)C(/C=N/n2c(C(F)(F)F)nc3ccccc3c2=O)=C(O)C1 ?
IMPase inh: 1.6; HPGD block: -26.4%; Lamin A splicing: 12.1%; PNC inhibitor: inconclusive; KinaseGlo FLuc: 4.5%; ALDH1A1 inh: 25.1µM*

Results for C/C=N/NC(=O)c1cc(Br)ccc1O ?
IMPase inh: -0.5; HPGD block: -16.6%; Lamin A splicing: -21.5%; PNC inhibitor: inconclusive; KinaseGlo FLuc: 1.8%; ALDH1A1 inh: 12.4%

What do the screens show for `O=C(Nc1cnn(Cc2ccc(F)cc2)c1)c1cc(-c2cccs2)on1`?
IMPase inh: 4.5; HPGD block: -26.6%; Lamin A splicing: 3.2%; PNC inhibitor: inconclusive; KinaseGlo FLuc: 0.1%; ALDH1A1 inh: inconclusive
